In PubChem BioAssay AID504652 (National Center for Advancing Translational Sciences (NCATS), 2011) one finds activity change, negative = inhibition data, which are given here for 43 compounds.

The structures appear in SMILES notation. “And” between values parts separate entries of the source, which are not always exact repeats. Identical values can stand only once. The campaign covered roughly 360,000 compounds. About 11,000 (3.1%) were called active. No stated cut-off is given here; in the data, active means activity change below about -30%; inactive means the rest. This excerpt belongs to a sample that is enriched for actives.
On the % scale 0 is the no-effect control and ±100 the full control effect.

The target of the experiment is D(1A) dopamine receptor (Homo sapiens) (UniProt P21728). Nature of the experiment: Antagonist of Human D 1 Dopamine Receptor: qHTS. To be noted: HEK293 TREx D1 cells, calcium flux, dopamine EC80; at 10 µM; stronger effect = lower value. A digest of the protocol: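 After overnight tetracycline induction at 30 C, force-coupled D1 HEK293 cells took up a no-wash calcium dye at room temperature. Compounds were added and monitored 180 s, and the response to EC80 dopamine was then recorded.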
D(1A) dopamine receptor (Homo sapiens), sequence (P21728 whole entry, looked up): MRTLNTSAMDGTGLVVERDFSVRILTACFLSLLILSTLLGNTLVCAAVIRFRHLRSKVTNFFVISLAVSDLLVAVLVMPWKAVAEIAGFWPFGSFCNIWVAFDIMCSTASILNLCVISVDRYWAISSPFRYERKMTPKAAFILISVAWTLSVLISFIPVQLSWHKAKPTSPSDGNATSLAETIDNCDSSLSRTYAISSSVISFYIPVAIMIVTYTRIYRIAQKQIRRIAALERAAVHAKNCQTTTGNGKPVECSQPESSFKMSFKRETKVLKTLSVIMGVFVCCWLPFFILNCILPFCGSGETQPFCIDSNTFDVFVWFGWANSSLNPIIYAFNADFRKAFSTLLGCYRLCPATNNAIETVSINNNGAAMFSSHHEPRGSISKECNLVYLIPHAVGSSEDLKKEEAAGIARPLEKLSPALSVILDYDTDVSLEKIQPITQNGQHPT
Background: Quantitative high-throughput screening tests each substance at several concentrations.
Take `CCOC(=O)c1ccc2c(c1)N(Cc1cccc(OC)c1)C(=O)c1ccccc1S2(=O)=O`: the activity change, negative = inhibition is 4.54% (inactive). Regarding `CCOC(=O)c1ccccc1NC(=O)c1sc2nc(-c3ccc(F)cc3)cn2c1C`, the activity change, negative = inhibition is 6.46% (inactive). On to `O=C(Nc1cccc([N+](=O)[O-])c1)Nn1cnnc1`, for which the activity change, negative = inhibition is -44.2% (active). For `CCOC(=O)c1cc(NC(=O)c2ccc(Cl)cc2)c(=O)oc1-c1ccccc1`, the activity change, negative = inhibition was -34.6% (active). Turning to `COc1ccc(NC(=O)CSc2nccn2Cc2ccc3c(c2)OCO3)cc1`, the activity change, negative = inhibition was 6.87% (inactive).

With `Cc1cc(C)cc(NC(=O)CSc2nc3nccnc3c(=O)n2CCc2c[nH]c3ccccc23)c1`, the activity change, negative = inhibition was 1.93% (inactive).

`COc1ccc(NC2CC(=O)N(C)C2=O)cc1` (stereo not drawn): the activity change, negative = inhibition was -35.8% (active). Consider `CCc1ccc(C2CC(=O)c3c([nH]c(C(=O)OCc4ccc(C)cc4)c3C)C2)cc1` (stereo not drawn), for which the activity change, negative = inhibition is -10.1% (inactive). Consider `O=C(CSc1nnc(Nc2ccccc2)s1)Nc1cccnc1Cl`, for which the activity change, negative = inhibition is -65.7% (active). As for `Cc1ccc2ccc3c(c2n1)NS(=O)(=O)c1ccccc1-3`, the activity change, negative = inhibition is 8.65% (inactive). Take `CC1CCN(c2ccc([N+](=O)[O-])cc2C(N)=O)CC1`: the activity change, negative = inhibition was -6.77% (inactive). `CCCOc1ccc(NC(=O)CC2C(=O)N(c3ccccc3)C(=O)N2Cc2ccco2)cc1` (stereo not drawn): the activity change, negative = inhibition was -3.01% (inactive). As for `CCOc1ccc(N(Cc2ccccc2)C(=O)c2nc(S(C)(=O)=O)ncc2Cl)cc1`, the activity change, negative = inhibition was -4.67% (inactive). Turning to `CCn1c(=O)c2cc(C(=O)NCCc3ccc(Cl)cc3)sc2c2ccccc21`, the activity change, negative = inhibition is 3.78% (inactive).

Regarding `Cc1ccc(OCCSc2nc(C)c(Cc3ccccc3)c(=O)[nH]2)cc1`, the activity change, negative = inhibition was -2.95% (inactive). As for `CCOc1ccc(C2C(=O)N(C3CCCCC3)CC(=O)N2CCC2=CCCCC2)cc1OC` (stereo not drawn), the figure is 39.1% (inactive); as for `O=C(c1ccc(Cl)c(Cl)c1)N1CCCC1`, -10.9% (inactive).

For the compound `O=C(CCl)Nc1ccc(Sc2ccc(NC(=O)CCl)cc2)cc1`, the activity change, negative = inhibition was -33.1% (active).

For the compound `O=C(Nc1ccc(N2CCN(C(=O)c3cccs3)CC2)cc1)c1cccnc1Cl`, the activity change, negative = inhibition was 2.63% (inactive). Consider `O=C(CCNS(=O)(=O)c1ccccc1)NCCCc1ccccc1`, for which the activity change, negative = inhibition was -0.746% (inactive). As for `COc1ccc(NC(=O)CCNS(=O)(=O)c2ccc3c(c2)CCCC(=O)N3)cc1Cl`, the figure is 1.62% (inactive); as for `Cc1ccc2onc(CC(=O)N3CCN(c4ccc(Cl)cc4)CC3)c2c1`, -0.0287% (inactive).

Turning to `CCc1ccc(CNC(=O)c2cc3cc4ccc(OC)cc4nc3o2)cc1`, the activity change, negative = inhibition is 2.97% (inactive). `COC(=O)c1ccc(-c2noc(CN(Cc3ccccn3)CC3CCCO3)n2)cc1` (stereo not drawn): the activity change, negative = inhibition is -16.4% (inactive). For `COc1cc(NC(=O)C2=CC(c3ccco3)=NS(=O)(=O)N2C)cc(OC)c1OC`, the activity change, negative = inhibition was -11.3% (inactive) and -11.4% (inactive). For `Cc1cc2nc(-c3ccc(NC(=O)c4cc5ccccc5o4)cc3)oc2cc1C`, the activity change, negative = inhibition was -20.5% (inactive). Turning to `CCCC(=O)Nc1cc(OCC)c(NC(=O)NC2CCCCC2)cc1OCC`, the activity change, negative = inhibition was -5.85% (inactive). For `CC(C)Cc1nnc(NC(=O)CCC(=O)Nc2ccc3cn[nH]c3c2)s1`, the activity change, negative = inhibition was -55.6% (active). Regarding `Cc1c(NC(=O)/C=C/C(=O)O)cccc1[N+](=O)[O-]`, the activity change, negative = inhibition was -41.8% (active). As for `COc1nc(Oc2ccc(=O)n(C)n2)nc(N(C)C)n1`, the figure is -8.41% (inactive); as for `COc1ccccc1N1CCN(Cc2cc(OC)c3c(c2)OCO3)CC1`, -0.813% (inactive); as for `COc1ccc(CNc2ccc3c(c2)CCC3)cc1OC`, 9.59% (inactive).

Turning to `Cc1ccc(C)c(S(=O)(=O)n2nc(C)c(S(=O)(=O)N3CCC(C)CC3)c2C)c1`, the activity change, negative = inhibition is 6.24% (inactive). Turning to `Cc1cccc(C(=O)Nc2ccc(S(=O)(=O)N3CCCCC3c3cccnc3)cc2)c1` (stereo not drawn), the activity change, negative = inhibition was -26.5% (inactive). Turning to `COc1ccc(OC)c(NC(=O)CSC2=Nc3ccccc3C3=NC(CC(=O)NCc4ccc(F)cc4)C(=O)N23)c1` (stereo not drawn), the activity change, negative = inhibition was 2.28% (inactive).

As for `Cc1ccc(Cn2ncc3c4sc(C)cc4n(C)c3c2=O)c(C)c1`, the activity change, negative = inhibition is 7.1% (inactive).

For `COC(=O)[C@]1(C)N[C@H](c2ccc(-c3ccc(Cl)c(Cl)c3)cc2)[C@@H]2C(=O)N(C)C(=O)[C@@H]21`, the activity change, negative = inhibition was -31.4% (active).

As for `CCOc1ccc(S(=O)(=O)N2CCC(C(=O)OCc3ccc(OC)cc3)CC2)cc1`, the activity change, negative = inhibition is -16.6% (inactive). Turning to `Fc1ccc2[nH]c3c(N4CCN(Cc5ccc6c(c5)OCO6)CC4)ncnc3c2c1`, the activity change, negative = inhibition was -7.57% (inactive). Turning to `COc1ccc(-c2nc(SCC(=O)N3CCCCC3C)n[nH]2)cc1` (stereo not drawn), the activity change, negative = inhibition was 9.65% (inactive).

Regarding `CCc1ccc(CNC(=O)c2cc3c(=O)n(CC)c4ccccc4c3s2)cc1`, the activity change, negative = inhibition was 11% (inactive).

With `CCCCNC(=O)CSc1nccn1Cc1ccccc1`, the activity change, negative = inhibition is 23.5% (inactive). As for `COc1ccccc1OCCC(=O)OCC(=O)NC(=O)NC(C)(C)C`, the activity change, negative = inhibition was -0.18% (inactive).
